Molecules are shown by their SMILES. Hit rate of the full screen: of about 69,000 compounds, about 8,600 (12%) showed an effect of 50% or more. For the sample, strong results were picked, then their nearest neighbours and some compounds at random.

In ChEMBL document CHEMBL4513216, “Probing the Open Global Health Chemical Diversity Library for Multistage-Active Starting Points for Next-Generation Antimalarials” (ACS Infect Dis, 2020) one finds INHIBITION data, which are given here for 71 compounds.

This assay concerns Plasmodium berghei. In words: Screen against P. berghei liver stage (PbLuc), transformed with Luciferase, at 10uM. Particulars: tested at 10 uM. The class given is functional, HepG2.
In the case of `CNc1ccc(CC2CCCN(C(=O)c3cnco3)C2)nn1` (stereo unspecified), the INHIBITION was determined as 1.11%.

For the compound `COC(=O)C1CCCCN1C(=O)c1cn(C/C=C/c2ccccc2)nn1` (stereo unspecified), the INHIBITION came out at 9.79%. As for `CN(C)S(=O)(=O)N1CCCC(c2nccn2Cc2cccnc2)C1` (stereo unspecified), the figure is 11.9%. In the case of `Cc1nc(NC(=O)CCc2c(C)nc3cc(O)nn3c2C)sc1C`, the INHIBITION stood at -14.7%. Take `CCN(CC)CC1CN(Cc2ccc(C)s2)Cc2nccn2C1` (stereo unspecified): the INHIBITION is listed as -30.6%. As for `O=C(NCC1CC1)[C@H]1C[C@H]2CN(S(=O)(=O)Cc3ccccc3)C[C@@H]1O2`, the INHIBITION is on record as 43.2%. On to `CCN1CC(C(=O)N2CCc3cc(C(N)=O)n(C)c3C2)CCC1=O` (stereo unspecified), for which the INHIBITION is 54.5%. In the case of `Cn1nnnc1SCC1COc2ccccc2O1` (stereo unspecified), the INHIBITION was 35.2%. As for `COCC(=O)NCC1(COc2cnccn2)C[C@@H](O)[C@@H](O)C1` (stereo partly specified), the INHIBITION amounted to 7.31%. With `CCCc1noc(C2CC(=O)N(Cc3ccccc3)C2)n1` (stereo unspecified) the figure was 11.1%; with `COc1ncccc1C1CC(=O)Nc2cc(NS(C)(=O)=O)ccc21` (stereo unspecified), 10.1%. For the compound `CCC(CN1CCOCC1)n1cncc1-c1ccc2c(c1)CCCN2C` (stereo unspecified), the INHIBITION was 39.7%. On to `Cc1nc(CN(C)C(=O)C2CC(=O)N(c3cccc(O)c3)C2)cs1` (stereo unspecified), for which the INHIBITION turned out to be 7.6%.

In the case of `Cc1cccc(CN2CCC3(CC2)CC(c2cccnc2)C(=O)N3C)n1` (stereo unspecified), the INHIBITION came to 20.6%. As for `CCN1CC(C(=O)N2CCc3cc(C(N)=O)n(C)c3C2)CC1=O` (stereo unspecified), the INHIBITION worked out at 32.2%.

On to `Cn1ccc(C(=O)NC2CCC23CCN(Cc2cccnc2)CC3)c1` (stereo unspecified), for which the INHIBITION is listed as 23.5%. Take `CCn1cc2[nH]c(OC)c(CNC(=O)CCC3CCCC3)cc-2c1=O`: the INHIBITION amounted to 34.4%. As for `Cc1cccn2c(CC(=O)N3CCC(Oc4ncccn4)CC3)cnc12`, the figure is -30.3%; as for `COCCNc1ccccc1CNC(=O)NCc1cnc(C)s1`, 52.1%; as for `CNc1ncc(CN(C)Cc2cc(O)c3cc(F)ccc3n2)cn1`, 40.9%. With `CN(C)[C@@H]1CN(Cc2ccc(O)cc2)C[C@H]1c1cn(C)c2ccccc12` the figure was 40.9%. For the compound `CCN1CCN(C(=O)c2nc(C)n(-c3ccccc3Cl)n2)CC1`, the INHIBITION came out at 50.4%. With `Cn1ccnc1CN1CCCN(C(=O)c2ccc3[nH]cnc3c2)CC1`, the INHIBITION turned out to be 21%. With `O=C(CCCC(=O)NCc1cccc(Br)c1)NCCN1CCCC1` the figure was 17.5%; with `Cc1nn(-c2ncnc3[nH]cnc23)c2c1C(CC(C)C)CC(=O)N2` (stereo unspecified), -4.35%. Take `O=C(c1ccncc1)N1CCC(c2nc(O)cc(-c3ccncc3)n2)C1` (stereo unspecified): the INHIBITION was 48.3%. Take `CCC(C)(C)NC(=O)C[S+]([O-])Cc1csc(C2CCCC2)n1` (stereo unspecified): the INHIBITION came out at 63.8%.

`Cn1cncc1C(=O)N1CCCC(c2ccn[nH]2)C1` (stereo unspecified): the INHIBITION is recorded as -35.9%. As for `c1cncc(CN2CCC(c3ccc4c(c3)OCO4)CC2)c1`, the INHIBITION worked out at 6.4%. With `Cc1noc(C)c1-c1ccc(C2CCCN2C(=O)Cn2ccnc2)nc1` (stereo unspecified) the figure was 53.2%. As for `Cn1nc(-c2cccc(Cl)c2)c(Br)c1C(=O)O`, the INHIBITION is listed as 46.1%. Regarding `N#CC(Sc1nnnn1C1CCOCC1)C1CCCCC1` (stereo unspecified), the INHIBITION is recorded as -58.6%. For `O=C(c1c[nH]c(=O)[nH]c1=O)N1CCCC(c2cnccn2)C1` (stereo unspecified), the INHIBITION is 53%. As for `Cc1cc(NC(=O)CN2CCn3c(nnc3C(C)C)C2)on1`, the figure is -0.219%. `CCn1c(CC2CCN(C(=O)C3CNCCO3)CC2)nn(C)c1=O` (stereo unspecified): the INHIBITION is 47.4%.

Take `c1ccc(CNc2ncc(CN3CCCN4CCC[C@H]4C3)cn2)cc1`: the INHIBITION is given as 30.3%.

As for `CSCCNc1ccc(C(=O)N(C)Cc2ccc3ccccc3n2)cn1`, the INHIBITION is on record as 56.1%. On to `CCN1CCC2(CC1)CC(NCc1ccncc1)c1ccccc1O2` (stereo unspecified), for which the INHIBITION stood at 43.9%. As for `CCN(CC)CC(=O)N(C)C(c1cccc(F)c1)c1ccccn1` (stereo unspecified), the figure is -4.16%; as for `c1cnn(C2CN(c3nc(-c4ccncc4)nc4c3CCC4)C2)c1`, 53.6%. In the case of `Cc1cc(C)nc(N2CCC(C(=O)Nc3n[nH]c(C)n3)CC2)n1`, the INHIBITION was 47.3%. With `Cc1ccc(CN2Cc3nnn(C)c3C(COCc3ccccc3)C2)s1` (stereo unspecified) the figure was 78.7%; with `CCc1ccc(CN2CCc3ncnc(N4CCOCC4)c3CC2)o1`, 12.7%; with `Cn1cccc1CNCC1CCCn2cc(C(C)(C)C)nc21` (stereo unspecified), 22.3%. With `Cc1occc1C(=O)NCC(=O)NCCOc1ccc2c(c1)CCC2` the figure was 42.3%. `Cc1cc(C)n(CC2CN(CC(=O)NCc3cccs3)CCO2)n1` (stereo unspecified): the INHIBITION worked out at 18.933%.

For `N#Cc1c(N)nc2c(c1-c1cnc(N3CCCC3)nc1)COCC2`, the INHIBITION was -10.7%.

Consider `CCN(Cc1nc(C)no1)C(=O)C1CC(=O)N(Cc2ccccn2)C1` (stereo unspecified), for which the INHIBITION is reported as -14.1%. `Cc1csc(CCNC(=O)Nc2cc(C(F)(F)F)c[nH]c2=O)n1`: the INHIBITION came out at 22%. With `COc1cc2nc(C)n(CC(=O)NCCN(C)C)c(=O)c2cc1OC` the figure was 2.55%; with `Cc1ncsc1-c1nnc(C2CCN(Cc3ccc(Cl)cc3)CC2)o1`, 76.8%. In the case of `Cc1cc(S(=O)(=O)N2CCC(N3CCC(O)C3)CC2)c(Cl)cc1Cl` (stereo unspecified), the INHIBITION worked out at 71.1%. As for `CN1C(=O)CC(C(=O)O)C12CCN(c1ccc3cccc(Cl)c3n1)CC2` (stereo unspecified), the figure is -0.273%. Turning to `Cn1cc(-c2nnc3sc(C4CCC4)nn23)cn1`, the INHIBITION was 25.2%. Take `CC(C)[C@H]1CN(c2cnccn2)C[C@@H]1NC(=O)C1(C#N)CCOCC1`: the INHIBITION was found to be 49.5%.

`CCC(Nc1cccc(Oc2ccc(C#N)cc2)c1)C(N)=O` (stereo unspecified): the INHIBITION came out at 29.6%.

Consider `COCCCNC(=O)Cc1cc(-c2ccc(Cl)cc2)on1`, for which the INHIBITION was 53.7%.

Consider `O=C(NC[C@]12COC[C@H]1CN(Cc1cccs1)C2)c1ccsc1`, for which the INHIBITION is 20.5%.

For `CCN1CCCC(CNC(=O)C2(c3cccc(Cl)c3)CC2)C1` (stereo unspecified), the INHIBITION is listed as -2.42%. Take `CC(=O)N1CCc2[nH]cnc2C1C1=CCCN(CCn2cccc2)C1` (stereo unspecified): the INHIBITION amounted to 12.8%. As for `CCCS(=O)(=O)NCc1cccnc1OCc1ccccc1`, the figure is 50.4%. As for `COc1ccc(-c2nc(C#N)c(N(C)C)o2)cc1S(=O)(=O)N(C)C`, the INHIBITION was determined as 12.8%. In the case of `Cc1cc(CCC(=O)N(C)C)nc(C2CCCCN2)n1` (stereo unspecified), the INHIBITION is 26.3%. As for `Cc1n[nH]c(C)c1CCCN(C)c1cc(N(C)C)ncn1`, the figure is 8.51%; as for `NCCCC(=O)N1CCC2(CC1)CN(C(=O)c1ccc(Cl)cc1)CCO2`, 4.35%. Take `Cc1ccc(N2CC[C@H]3OCC[C@@]3(C(=O)NC(C)C)C2)nn1`: the INHIBITION is recorded as 35.1%. Regarding `Cc1nc(CN2CCCC(Cn3cncn3)C2)no1` (stereo unspecified), the INHIBITION is given as 34.7%.

Consider `O=C(NCC1(O)COCCN(Cc2ccc(O)cc2)C1)c1cnccn1` (stereo unspecified), for which the INHIBITION is -42.9%. As for `Cc1cc(NC(=O)CN2CCCC(Cn3nc(C)nc3C)C2)n(C)n1` (stereo unspecified), the INHIBITION was found to be -22.15%. Take `Cc1cc(N2CCC(Cc3cnccn3)C2)ncn1` (stereo unspecified): the INHIBITION was determined as 2.55%. With `Cn1ccc(C(=O)NC2CCC23CCN(C(=O)N2CCCC2)CC3)c1` (stereo unspecified), the INHIBITION is 20.5%.
